Assay results from PubChem BioAssay AID1839 (Johns Hopkins Ion Channel Center, 2009).
Among all 2,400 compounds or so, about 220 (9.2%) were called active. For the sample, actives were picked, then their nearest neighbours and some compounds at random. A number with no mark means an inactive call.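 Rule for the calls: active = signal change above the mean of dofetilide-free buffer controls plus 3 SD, so a positive margin; inactive = the rest.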

assay: nonspecific flux effects in parental CHO-K1, confirmation, counter-screen for hERG block protection project, cell-based, CHO-K1 parental line, FluxOR thallium flux (AID 1839); conditions: CHO-K1 parental cells, FluxOR thallium flux fluorescence; at 10 µM;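 note: compounds applied alone with no dofetilide to cells lacking hERG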

| SMILES | signal change vs control minus 3*SD hit threshold (margin above threshold, higher = more increase) |
| --- | --- |
| O=C(Nc1nnc(-c2ccc3c(c2)CCCC3)o1)C1COc2ccccc2O1 (stereo not given) | -35% |
| S=c1nc(C2CCCCC2)[nH]c2ccccc12 | -20.4% |
| S=c1[nH]c(-c2cccs2)cn1-c1ccccc1 | -21.8% |
| CCOC(=O)c1c(-c2ccccc2)csc1NC(=S)NC | -10.9% |
| CSc1nc2c(c(=O)[nH]1)C(c1ccc(Cl)cc1)CC(=O)N2 (stereo not given) | -31.6% |
| O=C(O)c1ccc(N=NNc2cccc([N+](=O)[O-])c2)cc1 | -26.6% |
| C=CCn1c(=S)[nH]c2sc3c(c2c1=O)CCCC3 | 3.6% (active) |
| O=C(O)COc1ccccc1/C=C1\SC(=S)N(NC(=O)c2ccccc2O)C1=O | -20.5% |
| FC(F)(F)c1cnc2c(c1)[nH]c(=S)n2-c1ccc(Cl)cc1 | -16.7% |
| Cc1cccc(/C=C2/S/C(=N/N=C3\CC4CCC3(C)C4(C)C)NC2=O)c1 (stereo not given) | -12.4% |
| Cc1c(C(=O)N/N=C/c2ccccn2)nnn1-c1nonc1N | -22.2% |
| COc1ccccc1C(=O)NNC(=O)C(=O)NC(C)(C)C | -7.1% |
| O=C(N/N=C/c1ccc(Sc2ccccn2)o1)c1cc2ccccc2cc1O | -17.7% |
| O=C(/C=C/c1ccccc1)c1cc(Br)ccc(=O)c1O | -22.9% |
| CCOC(=O)NC(=S)Nc1ccc(C(C)(C)C)cc1 | -14.3% |
| O=C1NC(=S)SC1=C1CCCCCC1 | 26% (active) |
| CC(C)COc1ccc(-c2nn(-c3ccccc3)cc2C(=O)Nc2nccs2)cc1 | -25.4% |
| Cc1ccc(Nc2nc(C)cs2)cc1 | -10.7% |
| COc1ccccc1-n1c(CCC(=O)O)ccc1-c1ccccc1 | -17.9% |
| O=C(NCc1cccs1)C1CC(c2ccc(F)cc2)=NO1 (stereo not given) | -40.3% |
| CC(NC(=O)c1ccc(Br)cc1)c1ccc2c(c1)CCCC2 (stereo not given) | 2.4% (active) |
| CC1=NN(C(=O)c2ccccc2Br)C(O)(c2ccc(Cl)cc2)C1 (stereo not given) | -36.1% |
| COc1ccc(C2/C(=C(/O)c3ccc(Br)cc3)C(=O)C(=O)N2C)cc1 (stereo not given) | -34.2% |
| C/C(=N\NC(=O)c1cc2ccccc2cc1O)c1ccc(C)o1 | 3.3% (active) |
| CSc1cccc(NC(=O)CN2C(=O)c3ccccc3S2(=O)=O)c1 | -50.6% |

| SMILES | signal change vs control minus 3*SD hit threshold (margin above threshold, higher = more increase) |
| --- | --- |
| CCC1(c2ccccc2)NC(=S)N(c2ccc(C)c(C)c2)N1 (stereo not given) | 48.1% (active) |
| O=c1c2ccc(Cl)cc2[nH]c(=S)n1CCC1=CCCCC1 | 4.8% (active) |
| C/C(Cl)=C\Cn1c(O)c(N=NC(N)=S)c2cc(Br)ccc21 | -15.7% |
| COc1cc(Cl)c(C)cc1NC(=O)CSc1sc2c(O)cc(=O)[nH]c2c1C#N | -30.6% |
| O=c1c(-c2ccc(Cl)cc2)[n+]([O-])c2ccccc2n1O | 29.3% (active) |
| Cn1nc(C(=O)Nc2ccc3c(c2)OCO3)c2ccccc2c1=O | -35.3% |
| O=C(COc1cccc(-n2cnnn2)c1)Nc1ccc([N+](=O)[O-])cc1 | -25.2% |
| COc1cccc(C(=O)NNC(=O)C(=O)Nc2ccc(OC)cc2OC)c1 | -6.2% |
| COC(=O)c1sc(NC(=S)NC(=O)c2ccccc2C)nc1C | -2.6% |
| Cc1ccc(Cn2c(=S)[nH]c3ccccc3c2=O)cc1 | -14.9% |
| CC(C)(C)NC(=O)C(=O)NNC(=O)c1ccccc1 | -23.3% |
| COC(=O)c1c(NS(=O)(=O)Cc2ccccc2)sc2c1CCCC2 | -1.7% |
| O=c1c2cc(Br)ccc2nc(-c2cccc(Cl)c2)n1O | 45.7% (active) |
| COc1ccccc1N=Nc1ccc(O)c2ncccc12 | -39% |
| COc1ccc(N(C(=O)c2ccco2)S(=O)(=O)c2cccs2)cc1 | -26.1% |
| O=S(=O)(NC(=S)NC1CCCCC1)c1ccc(Br)cc1 | -9.7% |
| C/C(=N\NC(=O)c1ccoc1C)c1cccc2ccccc12 | -5.5% |
| CCN(CC)CCCN1C(=O)c2oc3ccccc3c(=O)c2C1c1cccs1 (stereo not given) | -15.9% |
| CC1CCN(C(=S)NC(=O)c2cccs2)CC1 | -12% |
| O=C(N/N=C1/C(=O)c2cccc3cccc1c23)c1ccc(Cl)cc1 | 41.5% (active) |
| C=CCN(CC=C)C(=S)NC(=O)c1ccc(OC)cc1 | -14.4% |
| Cc1ccc(C(=O)Nc2nc3ccccc3c(=O)s2)cc1 | -16.6% |
| Cc1cccc(C(=O)NC(=S)NNC(=O)c2ccc(Cl)cc2)c1 | -44.5% |
| CCCN(CCC)C(=S)NC(=O)c1ccc(Cl)cc1Cl | 27% (active) |
| O=C(NC(=S)N(CC1CCC1)CC1CCCO1)c1cccc([N+](=O)[O-])c1 (stereo not given) | -12.6% |

| SMILES | signal change vs control minus 3*SD hit threshold (margin above threshold, higher = more increase) |
| --- | --- |
| Cn1c(=S)[nH]c2scc(-c3cccs3)c2c1=O | 27.9% (active) |
| CN(C)/C=C/C(=O)c1ccc(Cl)cc1Cl | -23.8% |
| CCOc1cc(N2CCOCC2)c(OCC)cc1NC(=O)Cc1ccccc1 | -13.5% |
| CCOC(=O)c1c(NS(=O)(=O)Cc2ccccc2)sc2c1CCCC2 | -0.7% |
| Fc1cccc2sc(Nc3nnc(-c4ccccc4)o3)nc12 | 39.2% (active) |
| S=C(N/N=C/c1ccccc1Cl)Nc1cccc(Cl)c1Cl | -4.6% |
| Cc1ccccc1NC(=O)CN1C(=O)S/C(=C\c2ccc(-c3cccc(C(=O)O)c3C)o2)C1=O | -33.5% |
| COc1cccc(-n2nc(C(=O)O)c3ccccc3c2=O)c1 | 4.7% (active) |
| COC(=O)C1=NN(C(=O)c2ccc(C)cc2)C(O)(c2ccc(Cl)cc2)C1 (stereo not given) | 46.4% (active) |
| Cc1ccc(NC(=O)c2cc(NC(=O)/C=C\C(=O)O)ccc2N2CCCCC2)cc1 | -12.7% |
| Cc1ccc(/C=N/N2C(=O)c3ccccc3NC2c2ccc(C)cc2)cc1 (stereo not given) | -30% |
| COc1ccc(N2CCN(C(=S)Nc3cccc(OC)c3)CC2)cc1 | -27% |
| O=C(CN1C(=O)S/C(=C\c2cccs2)C1=O)Nc1ccc(C(=O)O)c(O)c1 | -0.8% |
| COc1cccc(C(=O)NNC(=O)C(=O)Nc2ccc(C)c(Cl)c2)c1 | 13.6% (active) |
| COc1ccc(C(=O)NC(=S)N2CCC(C)CC2)cc1Br | -12.4% |
| C=CCNC(=S)Nc1sc2c(c1C(=O)OCC)CC(C)(CC)OC2 (stereo not given) | -1.5% |
| CN(C)CCOC(=O)C1(c2ccccc2)CCCC1 | -31.9% |
| C=CCNC(=O)c1ccccc1NC(=O)COc1ccc(OC)cc1 | -31.9% |
| O=C(COc1ccc2c3c(c(=O)oc2c1)CCC3)N[C@@H](Cc1ccccc1)C(=O)O | -5.5% |
| O=C(Nc1nc(-c2ccccc2)c(-c2ccccc2)o1)c1ccc(F)cc1 | -18.6% |
| CC/C(=N\NC(=S)Nc1cccc(C)c1)c1ccccc1 | -31.9% |
| O=c1c(Cc2ccccc2)c(O)nc2n1CCCS2 | -25.5% |
| Nc1nonc1-n1nnc(C(=O)N/N=C/c2ccccn2)c1-c1ccccc1 | -22.7% |
| C/C(=N\NC(=O)c1cc2ccccc2cc1O)c1cc2ccccc2o1 | 50.8% (active) |
| COc1ccc(NC(=O)C(=O)NNC(=O)COc2ccc(Cl)cc2)c(OC)c1 | -0.4% |

| SMILES | signal change vs control minus 3*SD hit threshold (margin above threshold, higher = more increase) |
| --- | --- |
| Cc1nnc(NC(=O)CN2CCN(Cc3ccc(F)cc3Cl)CC2)s1 | -35.7% |
| COc1ccc(C(=O)NNC(=O)C(=O)Nc2ccc(C)cc2)cc1 | -5.7% |
| C=CCn1c(=S)[nH]c2cc(-c3ccccc3)sc2c1=O | -25.2% |
| COc1cccc(C=NCC(C)N=Cc2cccc(OC)c2O)c1O (stereo not given) | -13.1% |
| O=C(Nc1ccc2[nH]c(=S)sc2c1)Nc1ccccc1F | -39.7% |
| CC(C)CN1C(=O)/C(=C/c2cccs2)NC1=S | 32% (active) |
| CCOC(=O)c1sc2nc(C)nc(SCC(=O)N(C)C3CCS(=O)(=O)C3)c2c1C (stereo not given) | -20.4% |
| CC(C)(C)NC(=O)C(=O)NNC(=O)c1cccc(Br)c1 | -6.8% |
| Cc1cccc(NC(=O)CCNC(=O)c2ccco2)c1C | -27.7% |
| CCOC(=O)C1=NN(C(=O)c2ccc(OC)cc2)C(O)(c2ccc(Cl)cc2)C1 (stereo not given) | 14.4% (active) |
| COc1ccc(OC)c(NC(=O)COC(=O)c2ccc(-n3cnnn3)cc2)c1 | -34.5% |
| COc1ccc(NC(=O)CCN2C(=O)C3C4C=CC(C4)C3C2=O)cc1 (stereo not given) | -35% |
| Cc1ccc(/C(O)=C/C(=O)C(=O)NC23CC4CC(CC(C4)C2)C3)cc1 | -22.7% |
| CCOC(=O)N/N=C/C=C/c1ccccc1[N+](=O)[O-] | -14.5% |
| Cc1nc(NCCc2ccc(S(N)(=O)=O)cc2)c2c(C)c(C)sc2n1 | -24.9% |
| CCOC(=O)C1=C(O)c2ccccc2C(=O)/C1=C\c1ccc(CC)cc1 | -14.9% |
| CCOc1ccc(/C=C2\CCc3ccccc3C2=O)cc1 | -33.6% |
| Cc1ccsc1CN(C(=O)c1ccc([N+](=O)[O-])cc1)C1CCS(=O)(=O)C1 (stereo not given) | -32.2% |
| COc1ccc(N2CCN(C(=S)NC(=O)c3cccs3)CC2)c([N+](=O)[O-])c1 | -27.4% |
| COc1ccc(NC(=O)C(=O)NNC(=O)c2ccc(Cl)cc2Cl)cc1 | -20.1% |
| CCC1(c2ccc(Cl)cc2)NC(=S)N(c2ccccc2)N1 (stereo not given) | 40.1% (active) |
| S=c1[nH]c2cc(-c3ccccc3)ccc2o1 | 38.6% (active) |
| CCOC(=O)c1n[nH]n2c1nc(=S)c1ccccc12 | 12.1% (active) |
| O=C(c1cccs1)N1CCN(C23CC4CC(CC(C4)C2)C3)CC1 | -34.9% |
| CCC(=O)Nc1ccc(N2CCOCC2)c(S(=O)(=O)Nc2ccc(OC)cc2)c1 | -21.7% |
